Only a selection was taken, and hits are over-represented in it overall.
Pf Dd2 growth: inhibitors of Plasmodium falciparum Dd2 growth. P. falciparum Dd2 growth, SYBR Green, 72 h. Potency, µM (doses to about 28.9 µM), for the others: at the top dose activity, negative = inhibition, usual class: inhibitors. actives 4.3% (n = 120,000). AID 1347417; active = well fitted inhibition curve with a large enough effect;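 also: plate controls were DMSO vehicle for no effect and reference drug for full effect; nearly all actives have a fitted effect of over 65% in size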
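Infected erythrocytes (Dd2, 0.3% parasitemia, 2.5% hematocrit final) are added to compound in RPMI-1640/Albumax II medium, grown 72 h at 37C in low oxygen, then lysed with saponin/Triton-X containing SYBR Green and read by fluorescence.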
* = called active by the depositor; i = inactive; [ ] = dose if it differs, or a comment. Potency is read from the fitted curve at half-maximal effect.

SMILES | Pf Dd2 growth
Cc1nc2cccnc2n1CC1CCCN(C(=O)Nc2ccc(C(F)(F)F)cc2)C1 (stereo not given) | i
Cn1nc(C2CCN(C(=O)c3cccnc3)CC2)c2c1CCOC2 | i[5.79 µM]
O=C(c1cccnc1)N1CCC2(CC1)C(=O)NN=C2c1ccncc1 | 15%
CC(=O)Nc1ccc(CN2CCCC3(CNS(=O)(=O)c4cccnc4O3)C2)cc1 (stereo not given) | 20%
O=C(NCCCN1CCN(c2ccc(F)cc2)CC1)Nc1ccccc1Cl | 7.9µM*
OCc1cc2n(n1)CCCN(Cc1cccc(OCc3ccccn3)c1)C2 | 7%
CNC(=O)Nc1ccc(C)n(CC(=O)NCc2cccc(C)c2)c1=O | -5%
Cc1nc2c(-c3ccc(F)cc3)c(C)nn2c(C)c1CCC(=O)NCc1ccc(F)cc1 | 41%
COc1ccc2cc1Nc1ccc(cc1)C[C@H](NCc1cccc(C(=O)O)c1)C(=O)N(C)[C@H](C(=O)Nc1ccccc1OCc1ccccc1)C2 | 2µM*
CCc1csc(CNC(=O)C(CC)n2cc(C(C)=O)c3ccccc32)n1 (stereo not given) | -8%
Cn1c(CNC(=O)C[C@H]2NC(=O)c3ccccc3NC2=O)nc2ccccc21 | -9%
O=C(C1CCC1)N1CCN(Cc2ccccc2)CC(O)C1 (stereo not given) | -5%
CCN(CC)Cc1nc(C2(O)CCN(Cc3ccc(C(F)(F)F)cc3)CC2)cs1 | 11µM*
COC(=O)c1sccc1S(=O)(=O)N(CC(=O)Nc1ccccc1F)c1ccccc1 | 55%
CC(C)c1nc2c(c(-c3ccc(O)cc3)n1)CN(C(=O)c1ccc(Cl)nc1)CC2 | i
CCC(C(=O)NC1CCN(c2cnn(CC)c(=O)c2)CC1)c1ccccc1 (stereo not given) | 1%
COC[C@@H]1CN(C(=O)COc2ccccc2)C[C@H]1C(N)=O | 7%
C[S+](=O)([O-])c1ccc(-c2nccc3c(=O)cc(-c4cccnc4)oc23)cc1 | -8%[44.1 µM]
O=C(Nc1ccccc1)N1Cc2[nH]cnc2C[C@H]1c1nc(-c2ccccc2)no1 | i
COc1ccc(NC(=O)[C@@H]2C[C@H](c3ccc(F)cc3)N(Cc3csc(C)n3)C2)cn1 | -21%[44.1 µM]
CC1=C(C(=O)Nc2ccc(C)cc2C)C(c2ccc(Br)cc2)n2ncc(C(=O)Nc3cccc(C)c3)c2N1 (stereo not given) | 1.1µM*
O=C([C@@H]1C[C@H](F)CN1C(=O)c1cccc(OC(F)(F)F)c1)N1CCOCC1 | 26%
CCOC(=O)c1ccc(N2C(=O)c3[nH]nc(-c4ccc(OC)cc4)c3C2c2ccc(C)cc2)cc1 (stereo not given) | 8.9µM*
O=C(NCCc1ccccc1)c1ccc(CSc2nc3ccncc3n2Cc2ccccc2F)cc1 | 7.1µM*
CC(C)(C)CC(=O)N1CCC(O)(c2csc(CN3CCc4ccccc4C3)n2)CC1 | -26%[44.1 µM]
SMILES | Pf Dd2 growth
COc1ccc(C2(C(=O)N3CCC(C(=O)N4CCCCCCNC(=O)CC4)CC3)CC2)cc1 | 4%
O=C1NCN(Cc2ccc(Cl)cc2)C12CCN(Cc1ccccn1)CC2 | -15%
Cc1cc(C(=O)N2CCCCCC2c2nnc(C)o2)n(C)n1 (stereo not given) | 3%
O=c1n(-c2ccc([N+](=O)[O-])cc2)nc2n1CCN(Cc1ccccc1)C2 | -12%
CCc1ccc(C(=O)c2cn(CC(=O)Nc3ccc(Cl)cc3)c3cc4c(cc3c2=O)OCO4)cc1 | -28%
Cn1c(=O)c2c(-c3ccc(Cl)cc3)n(Cc3ccc(Cl)cc3)cc2n(C)c1=O | 11µM*
CN(C)[C@H]1CCN(S(=O)(=O)c2ccsc2C(=O)O)C[C@H]1CCC(=O)O | 4%
CCCN1CCC2(CCN(C(=O)COC)CC2)Oc2ccccc21 | -18%[44.1 µM]
Cc1c(C(=O)N2CCCC2)oc2c1-c1nn(CC(=O)NCc3cccc(F)c3)cc1CC2 | -25%
CN1CCC(NC(=O)c2ccc(OC3CCNCC3)nc2)CC1 | 15%
CC(=O)N1CCC(N2CCC[C@H]2c2nc(-c3ccc(N4CCC(C(N)=O)CC4)nc3)no2)CC1 | i
Cc1nc(-c2ccc(OC3CCN(C(=O)c4nn(C)c5ccccc45)C3)cc2)no1 (stereo not given) | i[5.79 µM]
O=C(NC1CCc2ccccc21)C1CCN(C(=O)c2ncn3c2COC(c2ccccc2)C3)CC1 (stereo not given) | i
CCOC(=O)N1CCC(NC(=O)c2cnn(-c3ccc(OC)cc3)c2C2CCN(C(=O)OC(C)(C)C)CC2)CC1 | 8.9µM*
CC(C)N(Cc1ccccc1)C(=O)c1cc2ccc3cccnc3c2[nH]1 | 13µM*
O=C(NC1CCS(=O)(=O)C1)c1cc2c(s1)CN(C1CCCC1)C2 (stereo not given) | i
O=C(Nc1cccn2nc(C3CCC3)nc12)c1cccc(C(F)(F)F)c1 | 4.5µM*
O=C(O)CCC1CCN(S(=O)(=O)c2cccc(F)c2)CC1 | 0%
CCN(CC)C(=O)[C@@H]1CCC[C@@H](NCc2cccc(Cl)c2)CN(C)C(=O)C1 | i
O=S(=O)(NC[C@H]1OC[C@@H](NCc2ccccn2)[C@@H]1O)c1ccccc1 | i
COc1ccc(-c2nc(C)nc3c2CCN(Cc2ccnn2C)CC3)cc1 | i
O=C(Cc1cccnc1)N1CCC(N2C(=O)C(OCC3CC3)C23CCCCC3)CC1 (stereo not given) | -28%
Cc1ccccc1CN1CCCC(CCNS(=O)(=O)C2CC2)C1 (stereo not given) | 10µM*
COc1cccc(C(=O)N2CCOc3ccc(CN4CCCCC4)cc3C2)c1 | i
CCS(=O)(=O)NCC1(COCCOC)C[C@@H](O)[C@@H](O)C1 (stereo not given in full) | -18%[44.1 µM]
SMILES | Pf Dd2 growth
COc1cc(C(=O)Nc2nonc2-c2ccc(C)c(C)c2)cc(OC)c1OC | 8%
COCCCNC(=O)[C@@H]1Cc2cn(Cc3cc(C)on3)c3cccc(c23)[C@H](CC(C)C)N1 | i
CCN(Cc1noc(C)n1)C(=O)CC1C(=O)NCCN1CC(C)(C)C (stereo not given) | 7%
O=C(OCc1ccccc1)N1CCOCC12CCN(Cc1ccncc1)CC2 | -19%[44.1 µM]
CN(C)CC(=O)N1Cc2ccccc2CC2(CCN(CC3CCOCC3)C2)C1 (stereo not given) | -21%
CC(=O)c1ccc(N2CCN(C(=O)CCCCn3c(=O)[nH]c4ccccc4c3=O)CC2)cc1 | 5.6µM*
CCN1CCN(C(=O)C2CCc3nc(N4CCN(C(=O)C5CCC5)CC4)sc3C2)CC1 (stereo not given) | -2%
COc1ccc(-c2nc(C3CC3)nc3c2CCN(Cc2ccc(F)cc2)CC3)cc1 | 7.1µM*
COc1ccc(NC(=O)c2cccn2-c2nnc(N3CCCCC3)s2)cc1Cl | 6%
CCN(CC)CCCNC(=O)Cc1ccc(NC(=O)N2CCCCc3ccccc32)cc1 | 17%
COc1cc2cc(CN3CCC(N(C)C)C3)c(-c3cccc(Cl)c3)nc2cc1OC (stereo not given) | 7.9µM*
COCC(=O)N[C@H]1[C@H](O)[C@H](O)C[C@@H]1c1ccccc1C | 12%[44.1 µM]
O=C(c1cnccn1)N1CC[C@H]2COC(=O)N2c2cc(F)ccc2C1 | 3%[44.1 µM]
COc1cccc(CN2CCC3(COc4ccccc4C(=O)N3)C2)c1 (stereo not given) | i
CN1CCCCCCN(C(=O)c2ccc3ccccc3n2)[C@H]2CCC[C@H]2C1=O | 6.3µM*
CCCCN1C(=O)c2ccccc2C(C(=O)NCc2ccncc2)C12CCCCC2 (stereo not given) | -28%
CCC(=O)N1CCC(N2C(=O)C(O)C23CCCCC3)CC1 (stereo not given) | -4%
